Laboratory results: PubChem BioAssay AID2732 (Emory University Molecular Libraries Screening Center, 2010)
The whole screen tested about 220,000 compounds, of which about 8,200 (3.7%) were called active. Shown is part of a subset that was picked to be rich in actives. Values without a mark were called inactive.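 The calls were made as follows: active = compounds that reduced the stress-induced luciferase reporter signal by more than about 70% of percent inhibition (limit read from the data); inactive = the rest.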

assay: inhibitors of CHOP promoter induction, primary screen, cell-based, unfolded protein response, luciferase reporter (AID 2732); details: CHO-K1 CHOP-promoter luciferase, tunicamycin-induced, 15-18 h; at 10 µM; hits give high values;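 also: 0% = tunicamycin plus vehicle and 100% = wells without tunicamycin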

Row | SMILES | inhibition
1 | O=C(COC(=O)c1ccc(S(=O)(=O)Nc2ccccc2)cc1)NCC1CCCO1 (stereo unspecified) | 0.29%
2 | CC(C)(C)c1ccc(CCC2OCC(CN3CCOCC3)O2)cc1 (stereo unspecified) | 3.73%
3 | O=C(NC(Nc1nc2ccc([N+](=O)[O-])cc2s1)(C(F)(F)F)C(F)(F)F)c1ccccc1 | 106% (active)
4 | O=S(=O)(c1ccc(Cl)cc1)N1CCCN(c2ccc(C(F)(F)F)cn2)CC1 | 21.2%
5 | Nc1ccccc1Sc1ccc(C(F)(F)F)cc1[N+](=O)[O-] | -6.84%
6 | Cc1nn2c(NCCN(C)C)c3c(nc2c1-c1ccccc1)CCC3 | -22%
7 | O=C(CN1CCN(C2CCCCC2)CC1)Nc1ccccc1N1CCCCC1 | 59.2%
8 | CC(=O)Nc1ccc(C(=O)CSc2nc3ccc(C)cc3[nH]2)cc1 | 37.2%
9 | Cc1ccc(O)c(NC(=O)COc2cc(C)ccc2C)c1 | 5.05%
10 | CCOC(=O)c1oc2c(CN3CCN(C)CC3)c(O)ccc2c(=O)c1-c1ccc(Br)cc1 | -10.9%
11 | O=C(NC(=O)N1CCSCC1)c1c(Cl)cccc1Cl | 12.1%
12 | CCc1nc(NCCO)c(C#N)c2c1CCCC2 | 17.2%
13 | N=C(N)SCc1cccc2ccccc12 | 35.6%
14 | Cc1ccc(NC(=O)NC(=O)N(C2CCCCC2)S(=O)(=O)c2ccccc2)cc1 | 84% (active)
15 | CCN(CC)CCn1cnc2c1c(=O)n(CCOC(=O)c1cc(OC)c(OC)c(OC)c1)c(=O)n2C | -3.64%
16 | Cc1ccc(-c2nnn(CC(=O)N(Cc3ccco3)C(C(=O)NC(C)(C)C)c3ccncc3)n2)o1 (stereo unspecified) | 6.52%
17 | CCn1cc(C(=O)NCC2COc3ccccc3O2)c2cc(OC)c(OC)cc2c1=O (stereo unspecified) | 19.1%
18 | CCC1=NN2C(=N)/C(=C/c3cc(C)n(-c4ccccc4)c3C)C(=O)N=C2S1 | -8.4%
19 | Cc1nc(=O)c(-c2ccccc2)c(C)n1-c1ccc(Br)cc1 | 3.14%
20 | CC(C)Cc1nc(N2CCOCC2)c(C#N)c2c1CCC2 | 91.2% (active)
21 | Clc1cccc(N=C2NN=C(c3ccc4c(c3)OCCO4)CS2)c1 | 10.5%
22 | Cc1ccc(-n2ncc3c(=O)[nH]cnc32)c(C)c1 | 31.6%
23 | Cc1ccc(C(=O)N(CN2CCCC2=O)c2ccc(F)cc2)cc1 | -13.1%
24 | CNc1nnc(-c2ccco2)s1 | 7.19%
25 | Cc1onc(-c2ccc(Cl)cc2)c1-c1ccnn1S(=O)(=O)c1ccc(Cl)cc1 | 57.9%
26 | O=C1NC(Nc2nc3ccccc3s2)(C(F)(F)F)C(=O)N1C1CCCCC1 (stereo unspecified) | 78.6% (active)
